# CCHF vOTU inh = blocks the CCHF virus ovarian tumor domain protease. inhibition, % at 11.5 µM. CCHFV vOTU protease, Pep-AMC fluorescence. 0.55% of 370,000 active; note: 0% = vehicle wells with enzyme and 100% = no enzyme wells
# GDH-TPI counter-1 = inhibits GDH-TPI coupling enzymes, artifact for Mtb FBA screen; GDH-TPI coupled enzyme counterscreen, NADH absorbance; inhibition, % at 4.8 µM; 1.2% of 360,000 active; AID 588335;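 note: 0% = DMSO wells and 100% = wells lacking the enzyme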
# Mtb bLac sens = beta-lactam sensitization of Mtb H37Rv | inhibition, % at 25 µM | M. tuberculosis H37Rv growth with meropenem, percent inhibition | 0.27% of 330,000 active; call rule not given here;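 note: growth measured after seven days incubation then overnight dye step; 0% = bacteria only wells and 100% = bacteria with antibiotic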
# RecA intein inh = blocks M. tuberculosis RecA intein splicing; P9WHJ3; cell-free RecA intein splicing, fluorescence; inhibition, % (test concentration not listed); 0.75% of 290,000 active; AID 2221; in the data active = inhibition above about 30%;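 note: 0% = vehicle wells and 100% = reference inhibitor control wells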
# Mtb FBA inh = inhibits M. tuberculosis FBA enzyme | P9WQA3 | inhibition, % at 1 µM | purified M. tuberculosis FBA, fluorescence read-out | AID 588726 | 2.3% of 360,000 active; in the data active = inhibition above about 27%;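 note: 0% = vehicle and 100% = reference inhibitor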
# Target sequence (P9WQA3 whole entry, looked up): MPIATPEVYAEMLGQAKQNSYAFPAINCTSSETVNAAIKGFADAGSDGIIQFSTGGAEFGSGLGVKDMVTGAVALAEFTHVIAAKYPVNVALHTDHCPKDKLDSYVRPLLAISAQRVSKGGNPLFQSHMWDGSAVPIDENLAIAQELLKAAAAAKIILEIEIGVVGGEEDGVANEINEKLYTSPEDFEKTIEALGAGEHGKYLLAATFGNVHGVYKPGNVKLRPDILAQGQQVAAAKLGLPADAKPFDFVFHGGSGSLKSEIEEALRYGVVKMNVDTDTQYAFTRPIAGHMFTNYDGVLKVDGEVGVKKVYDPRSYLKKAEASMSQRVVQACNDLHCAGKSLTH
# Mtb FBA confirm = confirmation of M. tuberculosis fructose-bisphosphate aldolase inhibitors. shares compounds with Mtb FBA inh. purified M. tuberculosis FBA, fluorescence read-out. inhibition, % at 1 µM. 78% of 5,600 active. AID 651616; in the data active = inhibition above about 27%;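 note: 0% = vehicle wells and 100% = reference inhibitor wells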
# GDH-TPI counter-2 = GDH-TPI inhibition counter-screen for FBA inhibitors; shares compounds with Mtb FBA inh; 81% of 5,600 active; AID 652141; GDH-TPI coupled enzyme counterscreen, fluorescence; inhibition, % at 1 µM; in the data active = inhibition above about 10%
# GDH-TPI dose = GDH-TPI dose response counter-screen for Mtb FBA; GDH-TPI coupled enzyme assay, fluorescence, artifact counterscreen; AID 652145; shares compounds with Mtb FBA inh; 79% of 170 active; IC50, µM; call rule not given here
# Numbers without * were called inactive; x = not tested or not shown; + = active, no number. An excerpt weighted towards active compounds, which were near 4.2% of everything screened. Cut-off read from the data, not from the text of the source, unless noted: active = inhibition above about 30%; inactive = the rest.
SMILES,CCHF vOTU inh,GDH-TPI counter-1,Mtb bLac sens,RecA intein inh,Mtb FBA inh,Mtb FBA confirm,GDH-TPI counter-2,others
Cc1ccc(CNC(=O)CN(C(=O)C2(C)CC(=O)N=C3C=CC=CN32)c2ccc(F)cc2)cc1 (stereo unspecified),-66.2,8.6,-2.9,-1.6,69.3*,-2.3,-5.2,
COc1cc(/C=C2\C(=O)N(c3cccc(C(=O)O)c3)N=C2C)ccc1OCc1ccccc1,-0.7,1.8,x,x,1.4,x,x,
CC1=C(Cl)C2=NS(=O)(=O)CCN2C=C1Cl,-69.1,7.6,2.7,-1.7,89.3*,159.4*,116.1*,
COC(=O)c1cc2ccc(OC)cc2c2cc(OC)c(OC)cc12,-25.5,25.4,10.5,x,62.4*,-5.1,-5.6,
COc1ccc(/C=C/C(=O)OCC(=O)N2CCCCCC2)cc1OC,-7.5,24.7,-1.2,x,11.2,x,x,
COC(=O)N[C@H](C(=O)N[C@@H](Cc1ccccc1)[C@@H](O)CN(Cc1ccc(-c2ccccn2)cc1)NC(=O)[C@@H](NC(=O)OC)C(C)(C)C)C(C)(C)C,18.7,x,x,x,x,x,x,
Cc1cccc(-n2nnnc2SCC(=O)Nc2cccc(S(N)(=O)=O)c2)c1,2.0,1.3,-5.8,1.2,1.5,x,x,
O=S1(=O)c2ccc(N3CC[C@@H](O)C3)cc2OCCCN1C1CC1,-6.9,x,x,x,x,x,x,
N#C/C(=C/c1ccc(CNC(=O)C(=O)Nc2cc(Cl)cc(Cl)c2)o1)C(=O)NCc1cccnc1,-12.6,-3.6,4.8,3.8,0.4,x,x,
O=c1[nH]cc(F)c(=O)[nH]1,-0.3,-8.2,100.1,0.5,1.3,x,x,
Cc1ccccc1NC(=O)Nc1ccc2c(c1)C(=O)N(C)[C@H]1CC[C@H](CC(=O)NCC3CC3)O[C@@H]1CO2,0.2,x,x,x,x,x,x,
CCOc1cc(C2Nc3ccccc3C(=O)N2c2ccccc2)c(Br)cc1OCC(=O)O (stereo unspecified),-93.1,8.9,-6.2,-9.3,38.8*,104.8*,84.4*,
O=C1Cc2cccc3cccc1c23,-26.7,9.6,12.7,1.4,25.2,x,x,
COc1ccc2c(CN3CCCC3)cc(=O)oc2c1,-34.8,x,x,x,36.1*,10.3,-1.0,GDH-TPI dose=5.07*
COc1ccc(-c2c3c(=O)n(C)c(=O)n(C)c3cn2-c2ccc(O)cc2)cc1,5.3,4.6,-1.1,1.6,45.4*,+,188.5*,
COc1ccc(C(=O)C(=O)N2CCN(C(=O)c3cc(C(F)(F)F)cc(C(F)(F)F)c3)CC2)cc1OC,25.5,x,x,x,x,x,x,
CCCCC[C@H](C)N1C[C@H](COCc2ccccc2)Oc2cc(N3CC[C@@H](O)C3)ccc2S1(=O)=O,15.4,x,x,x,x,x,x,
O=S(=O)(O)c1cc(O)c2cc(Nc3ccccc3)ccc2c1,10.3,17.0,x,x,47.7*,90.9*,97.6*,
COc1cc(-c2cc3nc(NC4CCCCC4)ccn3n2)cc(OC)c1OC,-6.7,10.7,x,x,30.8*,-7.9,-6.6,
Cc1ccc(-c2cc3ccccc3nc2N)cc1,-42.5,-3.8,14.1,-1.0,46.0*,88.4*,80.0*,
Cc1cccc2c(C(=O)O)c3c(nc12)CCCCC3,6.1,3.4,-10.8,2.6,1.0,x,x,
COc1ccccc1CC(=O)Nc1ccc(-c2nnc(-c3ccco3)o2)cc1,-9.6,18.3,-4.5,0.8,83.0*,51.1*,42.1*,
COC(=O)[C@]12C[C@H](CC(=O)N3CCCCC3)C(=O)N(Cc3cccc4ccccc34)C1=C[C@H](COCc1ccccc1)O[C@@H]2C,9.2,x,x,x,x,x,x,
O=C1C=CC(=NN=C(c2ccccc2)c2ccccc2)C=C1,-9.5,x,x,x,32.2*,80.5*,66.6*,
O=C(Cc1ccc(Cl)cc1)Nc1ccc(-c2nnc(-c3ccco3)o2)cc1,6.9,18.8,10.0,-1.8,59.5*,37.6*,31.2*,
SMILES,CCHF vOTU inh,GDH-TPI counter-1,Mtb bLac sens,RecA intein inh,Mtb FBA inh,Mtb FBA confirm,GDH-TPI counter-2,others
CCOc1ccc2oc(C(=O)OCC(=O)NC(=O)NC3CCCC3)c(C)c2c1,-9.1,9.8,-9.6,9.6,17.7,x,x,
CC(C)NC(=O)[C@]1(C#N)CC(=O)N(C)[C@@H]1c1ccccc1,-0.9,x,x,x,x,x,x,
Nc1c(N(CCC2=CCCCC2)C(=O)C2CC2)c(=O)[nH]c(=O)n1Cc1ccccc1,-5.4,-11.6,-6.2,0.4,4.1,x,x,
COC(=O)[C@]12C[C@H](CC(=O)NCC34CC5CC(CC(C5)C3)C4)C(=O)N(Cc3ccccc3)C1=C[C@H](C(C)(C)C)O[C@@H]2C,18.8,x,x,x,x,x,x,
COc1cccc(CNC(=O)c2ccc3c(c2)N(C)CCS3)c1OC,-99.5,-8.7,-1.1,-5.3,88.0*,49.2*,45.0*,
Cc1ccc(/C([O-])=C(/C(=S)NCc2ccco2)[n+]2ccccc2)cc1,x,x,-15.9,4.3,x,x,x,

# Compound activity: PubChem BioAssay, several laboratories
